Compound activity deposited in PubChem BioAssay by National Center for Advancing Translational Sciences (NCATS).
IL-1B inflam inh = inflammasome signaling inhibition, IL-1 beta readout | activity change, % at 57.5 µM | 4.7% of 360,000 active | THP-1 LPS/ATP IL-1B secretion, AlphaLISA, 16 h; stronger effect = lower value; in the data active = activity change below about -50%; inconclusive = mostly about -30% to -49%
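Secreted IL-1B measured by AlphaLISA bead assay after 16 h compound exposure of THP-1 cells; compounds (final up to 57.5 uM) added 1 h before LPS (250 ng/mL) and ATP (1.25 mM) stimulation; lower signal means less secretion.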
TDP1 cell noCPT = qHTS for Inhibitors of human tyrosyl-DNA phosphodiesterase 1 (TDP1): qHTS in cells in absence of CPT. DT40 Tdp1-/- hTDP1 cells, no CPT, ATP luminescence, 48 h. Potency, µM (series often up to 46.2 µM), inactives show top-dose activity change, negative = growth inhibition, most hits filed as inhibitors. 15% of 420,000 active; note: potency is the fitted concentration of half-maximal effect; nearly all actives have a fitted effect of over 55% in size
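No-CPT arm: Tdp1-/-;hTDP1 DT40 cells (400/well) plus compounds, incubated ≥48 hr at 37 °C. Readout CellTiter-Glo luminescence.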
HT1080-NT tox = kills 2HG-producing HT-1080-NT fibrosarcoma cells | 1.6% of 360,000 active | HT-1080-NT fibrosarcoma viability, CellTiter-Glo ATP luminescence, 48 h | Potency, µM (series often up to 46.1 µM), without a hit: at the top dose activity, negative = less viability, hits mostly cytotoxic;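 note: NT is the 2HG producing partner of a matched IDH1 knockdown line; potency is the fitted concentration of half-maximal effect; 0% = DMSO-treated cells and -100% = media-only wells without cells; nearly all actives have a fitted effect of over 55% in size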
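Read-out is CellTiter-Glo luminescence after 10 minutes at room temperature, following 48 hours' compound treatment of HT-1080-NT cells (750 cells/well, RPMI, 5% FBS, 37 degrees C).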
HT1080 IDH1KD tx = kills HT-1080 cells with IDH1 knockdown; HT-1080 IDH1 knockdown viability, ATP luminescence, 48 h; Potency, µM (top dose mostly 46.1 µM), inactives show at the highest dose activity, negative = toxicity, actives largely listed as cytotoxic; 2% of 360,000 active;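 note: potency is the fitted concentration of half-maximal effect; 0% = DMSO wells and -100% = cell-free medium wells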
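Knockdown cells (IDH1KD HT-1080) received compounds 2 h after plating at 750 cells/well and were kept 48 h at 37 °C in 5% FBS RPMI. A CellTiter-Glo luminescence read gave % activity for curve fitting.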
DT40 TDP1 CPT = growth inhibition of DT40 Tdp1-/-;hTDP1 cells with camptothecin (screen for TDP1 inhibitors). chicken DT40 Tdp1-/-;hTDP1 cells + 20 nM CPT, ATP luminescence, 48 h. Potency, µM (doses to about 46.2 µM), without a hit: top-dose activity change, negative = growth inhibition, most hits filed as inhibitors. 12% of 420,000 active. AID 686979; note: potency is the fitted concentration of half-maximal effect; nearly all actives have a fitted effect of over 55% in size
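Cell growth measured by CellTiter-Glo luminescence after a minimum 48 h, 37 C compound exposure with 20 nM CPT in Tdp1-knockout DT40 cells stably expressing hTDP1, seeded 400/well; qHTS titration format.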
Starred values were filed as active, the others as inactive; ? = inconclusive; . = no result given. The list is not random: actives were taken first. Their share in the collection is about 19%. Unless noted, calls come from the whole dose curve; as a rule, active = well fitted curve in the direction sought with a large enough effect; inconclusive = small, poorly fitted or top-dose-only effect, or another doubt; inactive = no such curve, though single readings can be large; an effect the other way counts as inactive or inconclusive. Unless noted, % is set by controls: 0 for no effect and ±100 for the full control effect.

SMILES	IL-1B inflam inh	TDP1 cell noCPT	HT1080-NT tox	HT1080 IDH1KD tx	DT40 TDP1 CPT
NCCCP(=O)(O)CC1CCCCC1	.	-0.6%	.	.	11.7%
CCC(C)n1c(O)c(/C=N/N2CCOCC2)c(=O)[nH]c1=S (centres undefined)	3.5	-90.7%	-21.4%	-1.3%	23.1µM*
CCc1ccc(NC(=O)CN2C(=O)C3(SCC(=O)N3c3ccc(F)c(F)c3)c3ccccc32)cc1 (centres undefined)	.	?	.	.	18.4µM*
NC[C@H](CP(=O)(O)O)c1ccc(Cl)cc1	.	1.1%	.	.	19.2%
O=[N+]([O-])c1ccc(N2CCCC(C(F)(F)F)C2)c2ccncc12 (centres undefined)	17.9	9.2µM*	?	?	13µM*
O=[N+]([O-])c1ccc(CNCCc2ccccc2)cc1	0.3	?	-4.2%	0.3%	-21.7%
C[C@]12CC[C@H]3[C@@H](CC=C4C[C@@H](O)CC[C@@]43C)[C@@H]1CC[C@@H]2O	.	-23.5%	.	.	-3.2%
C[C@@]1(CO)[C@H](O)CC[C@@]2(C)[C@H]1CC[C@H]1C[C@@H]3C[C@@]12CC[C@]3(O)CO	.	0.131µM*	.	.	0.104µM*
N#C/C=C/C#N	12.7	?	15.1%	-2.8%	?
CC(C)Nc1ccc(Nc2ccccc2)cc1	-94.7*	6.51µM*	.	.	6.51µM*
CN1CCCC(C(=O)c2ccc(-c3ccccc3)cc2)C1 (centres undefined)	-12.5	18.4µM*	-27.2%	-21.6%	?
COc1cccc(NC(=O)c2ccc3c(=O)n4nc(Nc5ccccc5OC)sc4nc3c2)c1	.	4.61µM*	.	.	5.8µM*
COc1ccc(CCNc2nc3ccc(Cl)cc3n3cnnc23)cc1OC	.	16.4µM*	.	.	18.4µM*
NC12CN3CN(CN(C3)C1)C2 (tested in a mixture with another compound)	-4.6	-7.1%	-6.3%	25.5%	-7.9%
CC12Cc3cnoc3C=C1CCC1C2CCC2(C)C1CCC2(C)O (centres undefined)	-50.2*	?	2.7%	1.5%	?
